Screening results from PubChem.
A selection: hits, their analogues and other compounds. The true share with any hit is near 4.1%.
DAX1 inh-1: inhibitors of human orphan nuclear receptor DAX1 (NR0B1). HEK293 Gal4-DAX1 luciferase reporter, luminescence. P51843. inhibition, % at 6.75 µM. actives 0.99% (n = 340,000);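 active means inhibition above the mean over all tested compounds plus 3 SD, cut at about 4.2% in these data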;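 further: 0% = DAX1-transfected cells with DMSO and 100% = empty-vector control cells with DMSO; inhibition shows as a rise in luminescence from relieved DAX1 repression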
PolyA inh: inhibitors of polyadenylation in S. cerevisiae | S. cerevisiae SKY197-pL101 polyadenylation reporter, beta-gal luminescence; efflux-impaired pdr1/pdr3 knockout yeast; score 100 = 6 SD above DMSO | activity score, % at 12 µM | actives 0.02% (n = 300,000) | AID 1875;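 active means lowest replicate activity score at least 50, where 100 means six control SD above control mean; inconclusive means lowest score under 50 but half or more replicates reach 50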;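 further: yeast exposed to compound for 9 h at 30 °C; higher score means more reporter readthrough which indicates perturbed polyadenylation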
hcDAF-12 act: activators of H. contortus DAF-12 nuclear receptor; HEK293 hcDAF-12 lit1-tk-luc reporter, luminescence; 0% DMSO, 100% Δ7-dafachronic acid; activation, % at 6.8 µM; actives 1.4% (n = 370,000); AID 652067;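 active means activation above the mean of all tested compounds plus 3 SD, cut at about 5.5% in these data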;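 further: 100% = response to 3 µM Δ7-dafachronic acid high control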
ssDAF12 agonist: activates DAF-12 receptor from parasite S. stercoralis; HEK293 ssDAF-12/GRIP1 lit1-tk-luc reporter, luminescence; % of 3 µM dafachronic acid response; activation, % at 6.8 µM; actives 1% (n = 370,000); AID 652126;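 active means activation above the mean over all tested compounds plus 3 SD, cut at about 0.9% in these data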;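 further: 0% = DMSO-only wells and 100% = 3 µM delta7-dafachronic acid wells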
hgDAF12 agonist: activates the H. glycines DAF-12 receptor ligand-binding domain | activation, % at 6.8 µM | AID 687014 | HEK293 GAL4-hgDAF12 UAS-luciferase reporter, agonist luminescence; normalized to butyrate control | actives 1.8% (n = 370,000);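 active means activation above a cutoff set at the mean of all screened compounds plus 3 SD, cut at about 10% in these data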;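 further: 0% = DMSO wells and 100% = sodium butyrate wells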
DAX1 inh-2: DAX1 (NR0B1) inhibition, primary screen | actives 1.1% (n = 370,000) | HEK293T StAR-luciferase reporter, SF-1/DAX-1 repression relief | inhibition, % at 6.8 µM;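 active means inhibition above the mean over all tested compounds plus 3 SD, cut at about 3.6% in these data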;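 further: 0% = DAX-1 cells with DMSO and 100% = cells lacking DAX-1 with DMSO; higher inhibition means more luminescence from relief of DAX-1 repression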
LXRb hcDAF ctr: activates human LXR-beta, counter-screen for hcDAF-12 agonists. 3,400 tested, under 10 active. shares compounds with hcDAF-12 act. activation, % at 6.8 µM. HEK293 Gal4-LXR tk-luc reporter, luminescence, 24 h; normalized: DMSO 0%, positive control 100%;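 active means mean percent activation of the reporter above a cutoff set as the average over tested compounds plus their standard deviation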
Target sequence (P55055 whole entry, looked up, the tested form may be a part): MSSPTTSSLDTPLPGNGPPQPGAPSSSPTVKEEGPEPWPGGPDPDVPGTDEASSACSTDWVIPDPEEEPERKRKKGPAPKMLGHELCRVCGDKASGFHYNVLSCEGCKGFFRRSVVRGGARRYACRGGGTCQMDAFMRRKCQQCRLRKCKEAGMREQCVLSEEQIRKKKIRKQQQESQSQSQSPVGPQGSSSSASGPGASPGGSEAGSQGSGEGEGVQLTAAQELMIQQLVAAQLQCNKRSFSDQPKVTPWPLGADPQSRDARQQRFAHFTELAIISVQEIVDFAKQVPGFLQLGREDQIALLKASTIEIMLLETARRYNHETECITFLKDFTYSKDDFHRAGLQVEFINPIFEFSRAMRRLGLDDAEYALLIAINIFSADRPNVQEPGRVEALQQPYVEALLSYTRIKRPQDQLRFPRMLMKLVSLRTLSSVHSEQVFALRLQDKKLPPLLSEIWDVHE
hcDAF12 ag: hcDAF-12 agonism, confirmation assay. actives 61% (n = 3,400). shares compounds with hcDAF-12 act. activation, % at 6.8 µM. HEK293 hcDAF-12 lit1-tk-luc reporter, luminescence; % of Δ7-dafachronic acid response;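 active means mean activation across triplicate tests above the threshold derived from the earlier primary screen, cut at about 5.5% in these data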;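 further: 0% = DMSO only wells and 100% = 3 µM Δ7-dafachronic acid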
Starred values were filed as active, the others as inactive; ? = inconclusive; / = no result given.

SMILES	DAX1 inh-1	PolyA inh	hcDAF-12 act	ssDAF12 agonist	hgDAF12 agonist	DAX1 inh-2	LXRb hcDAF ctr	hcDAF12 ag
Cc1cccc(/C(N)=N/OC(=O)c2cccc3ccccc23)c1	2	-5	7.0*	0.9*	5	3	0	6.3*
CCOC(=O)CSc1nc(C)cc(C)c1C(N)=O	-1	-14	1	-3	-4	1	/	/
NNc1nc2ccc(F)cc2s1	2	-14	10.0*	1	9	2	0	5
N/C(=N\OC(=O)c1cccc2ccccc12)c1cccc([N+](=O)[O-])c1	1	3	0	-1	-1	1	/	/
Cn1cc(C2CC(c3ccccc3)=NN2C(=O)c2ccccc2)c2ccccc21 (centres undefined)	2	-5	7.9*	0	6	2	0	4
O=C(c1ccccc1)N1N=C(c2ccccc2)CC1c1ccccc1 (centres undefined)	-1	-24	3	-1	0	0	/	/
COc1ccc(/C(N)=N/OC(=O)Cc2cccs2)cc1OC	-1	-4	14*	1	9	1	0	3
O=C1C(C=Nc2ccccc2)=C(O)c2ccccc21	-1	-3	16*	1.8*	13*	4.5*	2	11*
COc1ccc(/C(N)=N/OC(=O)Cc2cccs2)cc1	0	?	4	-1	10	1	/	/
COc1ccc(CN=Cc2[nH]c3ccc(Br)c(Cl)c3c2O)cc1	-1	-14	1	0	3	-1	/	/
COc1ccc(CCC(=O)N2CCN(C(=O)c3ccccc3)CC2)cc1	-1	-3	-1	-1	0	0	/	/
CC(=O)Nc1ccc(NC(=O)CN2C(=O)COc3ccc(S(=O)(=O)N4CCOCC4)cc32)cc1	1	-12	0	-1	1	0	/	/
CC(C)c1onc(C(=O)Nc2sc3c(c2C#N)CCC3)c1[N+](=O)[O-]	2	-12	1	-1	-2	0	/	/
COc1ccc(Cl)cc1C(=O)Nc1ccc(NC(C)=O)cc1	1	12	0	-1	0	1	/	/
O=[N+]([O-])c1ccccc1-c1ccc(C(=S)N2CCCC2)o1	-1	-17	9.4*	1.8*	9	2	1	9.7*
Oc1ccccc1-c1cc(-c2ccco2)[nH]n1	1	-9	7.6*	1	12*	2	1	9.2*
COCCn1c(SCC(=O)N2CCCC2=O)nnc1-c1ccncc1	1	/	2	-1	-2	1	/	/
Clc1ccc(OCCCCN2CCc3ccccc3C2)cc1	-1	/	10*	0	8	0	0	3
Cc1ccc(NC(=O)c2sc(N)nc2C)cc1	1	8	6.9*	0	11*	1	1	5
Cc1ccc(S(=O)(=O)N2Cc3ccccc3CC2C(=O)NC(C)(C)C)cc1 (centres undefined)	1	10	-1	0	-1	0	/	/
Cc1ccc(O)c(N=CC2=C(O)c3ccccc3C2=O)c1	0	0	6.8*	0	7	3	1	2
Cc1cccc(N2CCN(C(=S)c3ccc(-c4ccccc4[N+](=O)[O-])o3)CC2)c1	2	-15	3	-1	-1	0	/	/
CCN(CC)S(=O)(=O)c1ccc2c(c1)N(CC(=O)Nc1ccc(NC(C)=O)cc1)C(=O)CO2	3	-4	6.8*	0	-1	0	0	1
Cc1ccnc(NC(=O)c2ccccc2[N+](=O)[O-])c1	0	6	0	0	2	1	/	/
O=[N+]([O-])c1ccccc1-c1ccc(C(=S)N2CCCCC2)o1	1	-12	6.8*	0	5	1	1	7.0*
SMILES	DAX1 inh-1	PolyA inh	hcDAF-12 act	ssDAF12 agonist	hgDAF12 agonist	DAX1 inh-2	LXRb hcDAF ctr	hcDAF12 ag
CCCC(=O)N1N=C(c2ccccc2)CC1c1cn(C)c2ccccc12 (centres undefined)	0	-3	8.1*	-1	0	0	0	2
Cc1noc(C)c1S(=O)(=O)N(CC(=O)N1CCn2c1nc1ccccc12)c1ccc(C(C)C)cc1	3	-5	8.4*	0	-3	0	0	5
CC(=O)N1N=C(c2ccc(Br)cc2)CC1c1cn(C)c2ccccc12 (centres undefined)	0	-26	1	0	2	-1	/	/
COc1cccc(CN(C)C(=O)C2CC(=O)N(c3ccc4c(c3)OCCO4)C2)c1 (centres undefined)	4	-6	1	-2	0	0	/	/
Oc1ccc(/C=N/N2CCN(C3c4ccccc4-c4ccccc43)CC2)cc1O	2	-25	-2	-1	-3	0	/	/
CCOC(=O)c1cnc(Nc2nc3ccccc3o2)nc1CSc1nnc(C)s1	1	-16	0	-1	1	0	/	/
C[C@H]1CCCCO[C@@H](CN(C)S(=O)(=O)c2ccc(Cl)cc2)[C@@H](C)CN([C@@H](C)CO)C(=O)c2cc(NS(=O)(=O)c3ccccc3)ccc2O1	2	/	-1	-1	-2	-1	/	/
C/C(=N/N=C(/C)c1cccs1)c1cccs1	6.1*	18	8.3*	1.1*	16*	1	1	11*
CCc1cccc(OCC2Cn3c(nc4c3c(=O)n(C)c(=O)n4C)O2)c1 (centres undefined)	-2	-13	-1	-1	-3	0	/	/
N/C(=N\OC(=O)c1ccccc1Cl)c1ccc(Cl)cc1	2	-5	9.1*	1.5*	9	2	1	15*
CC(NC(=O)COC(=O)CCN1C(=O)C2CC=CCC2C1=O)c1ccc(Br)cc1 (centres undefined)	0	/	1	-1	3	-1	/	/
N/C(=N\OC(=O)c1ccc(Cl)cc1Cl)c1ccc(Cl)cc1	4	24	2	0	2	0	/	/
CC(=O)NNc1ncnc2ccccc12	8.7*	18	10.0*	1	5	1	0	4
